Source: PubChem BioAssay
Tb PFK block = qHTS Assay to Find Inhibitors of T. brucei phosphofructokinase; T. brucei PFK, ADP-Glo luminescence; Potency, µM (highest dose often 57.5 µM), hits mostly inhibitors; ATP-dependent 6-phosphofructokinase (Trypanosoma brucei brucei), O15648; actives 0.17% (n = 330,000); AID 485367, 2010; also: nearly all actives have a fitted effect of over 60% in size
Target sequence (O15648 whole entry, looked up): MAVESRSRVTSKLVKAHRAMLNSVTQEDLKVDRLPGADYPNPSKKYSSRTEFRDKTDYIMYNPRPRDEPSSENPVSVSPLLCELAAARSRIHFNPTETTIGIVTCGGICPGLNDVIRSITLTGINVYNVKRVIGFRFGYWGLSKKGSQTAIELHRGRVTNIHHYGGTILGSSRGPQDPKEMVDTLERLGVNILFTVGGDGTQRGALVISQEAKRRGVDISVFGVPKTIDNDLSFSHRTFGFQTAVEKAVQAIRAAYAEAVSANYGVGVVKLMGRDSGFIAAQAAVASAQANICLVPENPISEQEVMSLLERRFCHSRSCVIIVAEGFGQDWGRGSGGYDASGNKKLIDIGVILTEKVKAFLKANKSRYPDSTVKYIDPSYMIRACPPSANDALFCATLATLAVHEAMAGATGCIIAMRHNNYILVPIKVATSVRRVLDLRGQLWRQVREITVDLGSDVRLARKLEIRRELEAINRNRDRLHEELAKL
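Compounds were pin-transferred as a titration series up to 57 uM into substrate buffer (0.5 mM F6P, 0.1 mM ATP, pH 8.0), then 1.25 nM PFK was added and reactions ran 45 min before ADP-Glo detection.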
Pin1 inhibitor = qHTS Assay to Find Inhibitors of Pin1. Potency, µM (highest dose often 115 µM), most hits filed as inhibitors. AID 504891, 2011. actives 0.009% (n = 390,000). Peptidyl-prolyl cis-trans isomerase NIMA-interacting 1 (Homo sapiens), Q13526. Pin1 FP peptide displacement, HiFluor488, 10 min; active = well fitted inhibition curve with a large enough effect in the polarisation, with a control signal flat, not every such curve was filed as active; inconclusive = small, poorly fitted or top-dose-only effect, or effect the other way, or a change in a side signal; inactive = no such curve, though single readings can be large or run the other way; the % refers to the polarisation
Target sequence (Q13526 whole entry, looked up): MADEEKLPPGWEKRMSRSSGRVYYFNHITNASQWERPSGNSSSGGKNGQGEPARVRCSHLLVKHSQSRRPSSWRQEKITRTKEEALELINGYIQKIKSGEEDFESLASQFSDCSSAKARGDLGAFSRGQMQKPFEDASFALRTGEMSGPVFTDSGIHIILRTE
ASM inhibitor = Inhibitors of Secretory Acid Sphingomyelinase (S-ASM): qHTS; placental ASM, HMU-PC fluorogenic substrate, 60 min; Potency, µM (series often up to 57.5 µM), usual class: inhibitors; Sphingomyelin phosphodiesterase (Homo sapiens), P17405; AID 504937, 2011; actives 0.006% (n = 340,000)
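qHTS format. ASM enzyme prepared from human placenta hydrolyses the fluorogenic substrate HMU-PC0 (9 uM final) over 60 min at 37 °C after a 10 min compound preincubation.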
PLK1 PBD inh = qHTS for Inhibitors of PLK1-PDB (polo-like kinase 1 - polo-box domain): Primary Screen | Serine/threonine-protein kinase PLK1 (Homo sapiens), P53350 | Plk1 PBD binding of FITC phosphopeptide, fluorescence polarization | Potency, µM, most hits filed as inhibitors | actives 2.8% (n = 360,000) | AID 720504, 2013; also: series mostly up to about 57 µM; nearly all actives have a fitted effect of over 65% in size
VDR inhibitor = Inhibitors of the vitamin D receptor (VDR): qHTS. VDR-SRC2-3 peptide fluorescence polarization, 2 h. Potency, µM, usual class: inhibitors. actives 0.93% (n = 400,000). AID 504847, 2011
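Measured by FP: displacement of SRC2-3 coactivator peptide from VDR by library compounds, following a two-hour ambient incubation.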
TDP1 inh = qHTS Assay for Inhibitors of Tyrosyl-DNA Phosphodiesterase (TDP1) | Potency, µM (highest dose often 130 µM), hits mostly inhibitors | recombinant TDP1, AlphaScreen DNA substrate cleavage | Tyrosyl-DNA phosphodiesterase 1 (Homo sapiens), Q9NUW8 | actives 0.28% (n = 350,000); also: nearly all actives have a fitted effect of over 40% in size
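AlphaScreen read-out: signal falls as enzyme removes the 3' tyrosine-FITC from a 5'-biotinylated DNA oligo (15 nM, 5 min, RT). Enzyme was E. coli-made recombinant Tdp1 at 1 nM, exposed to compound for 15 min beforehand; beads 10 ug/ml, 10 min.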
Hits are given with their value; i = inactive; ? = inconclusive; nt = no result given. This is a sample that favours compounds with a hit; in the whole collection about 3.1% have one here. Unless noted, calls follow the shape of the dose curve; as a rule, active = well fitted curve in the direction sought with a large enough effect; inconclusive = small, poorly fitted or top-dose-only effect, or another doubt; inactive = no such curve, though single readings can be large; an effect the other way counts as inactive or inconclusive.

SMILES | Tb PFK block | Pin1 inhibitor | ASM inhibitor | PLK1 PBD inh | VDR inhibitor | TDP1 inh
Cc1cc2nc(-c3ccc(OCc4ccccc4F)cc3)cc(C(F)(F)F)n2n1 | nt | ? | nt | nt | i | i
CN1C/C(=C/c2ccccc2[N+](=O)[O-])C(=O)/C(=C\c2ccccc2[N+](=O)[O-])C1 | nt | ? | i | i | 71µM | nt
CCOC(=O)c1[nH]c2ccccc2c1NC(C)=O | i | i | i | i | i | nt
CC(C)c1cnc2c(c1SCc1cccc(C(F)(F)F)c1)c(=O)n(C)c(=O)n2C | nt | i | nt | nt | i | i
Cc1ccc(NC(=O)C2CCCN(c3ncnc4onc(C)c34)C2)cc1Cl (stereo not drawn) | nt | ? | nt | nt | i | i
Cc1cccc(N/C=C(\[N+](=O)[O-])S(=O)(=O)c2ccccc2)c1 | i | i | i | 26.7µM | i | i
Cc1cc(NC(=O)CCCOc2ccc(Cl)cc2Cl)no1 | i | i | i | i | i | i
CCCSc1ncc(Cl)c(C(=O)N2CCN(c3cccc(Cl)c3)CC2)n1 | nt | i | nt | nt | i | i
COCCSc1nc2c(c(=O)[nH]c(=O)n2C)n1CCCc1ccccc1 | ? | i | i | 21µM | ? | i
COc1cccc2nc(-c3cccs3)nc(NN3C(=O)C=C(C)C3=O)c12 | nt | i | nt | nt | nt | i
CCOC(=O)c1sc(N)nc1C(F)(F)F | nt | i | i | 27µM | i | nt
O=C(CNC(=O)c1ccccc1)Sc1ccccc1 | nt | i | i | 4.74µM | 44.7µM | nt
O=C(/C=C/c1ccc2c(c1)OCO2)c1cccnc1 | i | i | i | i | ? | nt
Cn1c(Cn2nnc3ccccc32)nnc1SCC(=O)Nc1ccc2c(c1)OCO2 | i | i | i | i | i | i
COc1ccc(C2Nc3cccc4cccc(c34)N2)cc1 | i | i | i | 29.9µM | i | i
Cc1ccc(OCC(=O)Nc2ccc3nc(SCC(=O)N(C)c4ccccc4)sc3c2)cc1 | nt | ? | nt | nt | i | i
CCOc1ccc(NC(=S)NCC(c2cccnc2)N2CCOCC2)cc1 (stereo not drawn) | i | i | i | 27µM | i | i
O=C(Cl)COCc1ccccc1 | nt | nt | nt | nt | i | i
O=C(C1CCN(S(=O)(=O)Cc2ccccc2)CC1)N1CCN(c2ccc(F)cc2)CC1 | nt | i | nt | nt | i | i
CC[C@H](C)[C@H](NC(=O)[C@H](Cc1ccc(O)cc1)NC(=O)[C@H](Cc1cnc[nH]1)NC(=O)[C@H](CCCNC(=N)N)NC(=O)[C@H](CC(C)C)NC(=O)[C@H](C)NC(=O)[C@H](CO)NC(=O)[C@H](Cc1ccc(O)cc1)NC(=O)[C@H](Cc1ccc(O)cc1)NC(=O)[C@H](CCCNC(=N)N)NC(=O)[C@H](C)NC(=O)[C@H](CC(C)C)NC(=O)[C@H](CC(=O)O)NC(=O)[C@H](CCC(=O)O)NC(=O)[C@H](C)NC(=O)[C@@H]1CCCN1C(=O)[C@H](C)NC(=O)[C@H](CC(=O)O)NC(=O)[C@H](CCC(=O)O)NC(=O)CNC(=O)[C@@H]1CCCN1C(=O)[C@H](CC(N)=O)NC(=O)[C@H](CC(=O)O)NC(=O)[C@@H]1CCCN1C(=O)[C@H](CCCCN)NC(=O)[C@H](CO)NC(=O)[C@@H]1CCCN1C(=O)[C@@H](N)Cc1ccc(O)cc1)C(=O)N[C@@H](CC(N)=O)C(=O)N[C@@H](CC(C)C)C(=O)N[C@H](C(=O)N[C@H](C(=O)N[C@@H](CCCNC(=N)N)C(=O)N[C@@H](CCC(N)=O)C(=O)N[C@@H](CCCNC(=N)N)C(=O)N[C@@H](Cc1ccc(O)cc1)C(N)=O)[C@@H](C)O)[C@@H](C)CC | nt | nt | nt | nt | i | i
N=C1/C(=C\c2ccc(OC(=O)c3ccc(F)cc3)cc2)C(=O)N=C2SC(N3CCOCC3)=NN12 | i | i | i | ? | i | 56µM
Cc1ccc(Nc2cc(C)nc3nncn23)c(C)c1 | nt | i | nt | nt | i | i
Cc1cccc(OCC(=O)N(Cc2cccc(Cl)c2)Cc2ccco2)c1C | nt | i | nt | nt | i | i
O=C1CCC/C1=C/Nc1cccc(F)c1 | i | i | i | 18.9µM | ? | nt
Cc1ccc(NS(=O)(=O)c2cc3c(cc2C)NC(=O)CO3)cc1C | nt | i | nt | nt | nt | i
SMILES | Tb PFK block | Pin1 inhibitor | ASM inhibitor | PLK1 PBD inh | VDR inhibitor | TDP1 inh
COc1ccc2cc(C#N)c(=O)oc2c1 | nt | nt | nt | nt | i | i
CCOC(=O)[C@H](Cc1ccc(O)cc1)NC(=O)c1ccccc1 | nt | nt | nt | nt | i | i
C=CCN=Cc1c(C)[nH]n(-c2ccccc2)c1=O | i | i | i | i | i | i
COc1ccc(N=Nc2ccc(O)c3ncccc23)cc1 | i | i | i | i | i | i
COC(=O)CC1Oc2ccc(Cl)cc2-n2cc(-c3ccc(C)cc3)nc21 (stereo not drawn) | nt | i | nt | nt | i | i
O=C(COC(=O)/C=C/c1ccc(Br)o1)Nc1ccccc1F | i | nt | nt | nt | nt | 16µM
CN1CCN(c2nn3c(=O)c4ccccc4nc3s2)CC1 | nt | i | nt | nt | nt | nt
Cc1ccc(NC(=O)C2C(c3ccccc3)C2(Cl)Cl)c(C)c1 (stereo not drawn) | i | i | i | 21µM | ? | i
CC(=O)NS(=O)(=O)c1cccnc1Nc1ccc(Cl)c(Cl)c1 | i | i | i | 9.5µM | i | i
CCCSc1nnc(NC(=O)CSc2sc3c(O)cc(=O)[nH]c3c2C#N)s1 | i | nt | i | 16.8µM | i | i
Cc1ccc(C(=O)Nc2nnc(SCc3cc(=O)c4c(C)ccc(C)c4[nH]3)s2)cc1 | nt | i | nt | nt | i | i
CCC(C)NC(=O)C1c2ccccc2C(=O)N(c2ccc(OC)cc2)C1c1ccc(OC)cc1 (stereo not drawn) | i | i | i | 23.8µM | ? | i
COc1cc(OC)c(N(C)C(=O)Cn2ncc3c([nH]c4ccccc43)c2=O)cc1Cl | nt | i | nt | nt | i | i
C=CCOc1c(Cl)cc(CNc2ccc(N(C)C)cc2)cc1OC | i | i | i | i | 2.2µM | i
C[C@H](NC(=O)C1CC(=O)N(c2ccc(F)cc2)C1)C(=O)N1CCCCC1 (stereo partly drawn) | i | i | i | 24µM | i | i
CCn1c(C)nc2cc(C(=O)NNC(=O)c3ccc(Cl)nc3)ccc21 | i | i | i | i | i | i
Cc1ccc(SCc2nc(-c3ccc(C(=O)Nc4cc(C)ccc4C)cc3)oc2C)cc1 | nt | i | nt | nt | i | i
COc1ccc(NC(=O)O/N=C2/CCCc3ccc(OC)cc32)cc1 | i | i | i | 15µM | 45µM | i
Cc1cccc(OCC(=O)Nc2ccc3c4c(cccc24)CC3)c1C | i | i | i | 27µM | i | i
O=[N+]([O-])c1ccc(O)c(NC(=S)Nc2ccccc2)c1 | i | i | i | 26.7µM | ? | i
CCC(C)NCc1ccc(C(=O)OC)o1 (stereo not drawn) | i | i | i | 23.8µM | ? | i
CN(C)CC1CCC/C(=C\c2ccc(OC(=O)/C=C/c3ccc(Cl)c(Cl)c3)cc2)C1=O (stereo not drawn) | nt | i | i | i | ? | nt
COc1ccc(N2CCN(C(=O)c3ccc(N(C)S(=O)(=O)c4ccc(OC)cc4)cc3)CC2)cc1 | i | i | i | 13µM | 89µM | i
